Hits are enriched below; roughly 14% of the tested compounds scored in any of these assays.
AID923 – qHTS Assay for Allosteric/Competitive Inhibitors of Caspase-1: Spectroscopic Profiling in AFC Spectral Region; compound fluorescence, AFC spectral region (405/520 nm); Potency, µM (top dose mostly 57.5 µM), for the others: at the highest dose fluorescence increase, hits mostly activators; 75,000 compounds, 1.1% hits; AID 923, 2007; also: potency is read from the fitted curve at half-maximal effect; 0% is about no effect
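Compound autofluorescence profiled at 405 nm ex/520 nm em during kinetic caspase 1 run (50 nM enzyme, 5 uM Ac-WEHD-AFC, HEPES pH 7.5, 10 mM DTT). Titration up to 57 uM; baseline from regression intercept, normalized to AFC standard curve.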
4-MU autofl – compounds fluorescent in 4-MU spectral region. compound autofluorescence, 340/450 nm, 4-MU equivalents; hits give high values. max dye-equivalent concentration, M. 59,000 compounds, 11% hits. AID 589; in the data active = max dye-equivalent concentration above about 10 nM; inconclusive = mostly about 1.1 nM to 9.6 nM
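Compounds in 100 mM Tris, pH 8.0, incubated 15 min at room temperature, then fluorescence read at 340 nm excitation/450 nm emission. Signal converted to 4-MU dye-equivalent concentration using an on-plate six-point 4-MU standard curve.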
A350 autofl – compounds fluorescent in Alexa 350 spectral region; max dye-equivalent concentration, M; 59,000 compounds, 11% hits; Compound autofluorescence, 340/450 nm, Alexa 350 dye-equivalents; hits give high values; in the data active = max dye-equivalent concentration above about 10 nM; inconclusive = mostly about 1.1 nM to 9.6 nM
HSD17B inh – blocks hydroxysteroid 17-beta dehydrogenase activity; Q99714; recombinant HSD17B10, NADH fluorescence kinetic; Potency, µM (top dose mostly 57.1 µM), for the others: top-dose activity change, negative = inhibition, hits mostly inhibitors; 75,000 compounds, 7.6% hits; AID 893;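 also: the protocol describes HADH2 (HSD17B10) and not the HSD17B4 of the title; potency is read from the fitted curve at half-maximal effect; % is scaled to controls: 0 for no effect and ±100 for the full control effect; nearly all actives have a fitted effect of over 70% in size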
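Activity followed as NADH fluorescence increase (ex 360, em 450 nm) every 30 seconds for 4 min, using final 90 uM beta-hydroxybutyryl CoA and 1 mM NAD+. Recombinant His-tagged enzyme, 20 nM, pH 9.0 Tris buffer, 15 min compound preincubation.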
HADH2 inhib – HADH2 (human) dehydrogenase inhibition. Q99714. recombinant HADH2, NADH fluorescence, beta-hydroxybutyryl-CoA. Potency, µM (titrated, usually from 57.1 µM), inactives show at the top dose activity change, negative = inhibition, hits mostly inhibitors. 73,000 compounds, 3.4% hits. AID 886; also: potency is read from the fitted curve at half-maximal effect; % is scaled to controls: 0 for no effect and ±100 for the full control effect; nearly all actives have a fitted effect of over 60% in size
Target sequence (Q99714 whole entry, looked up, one chain of several): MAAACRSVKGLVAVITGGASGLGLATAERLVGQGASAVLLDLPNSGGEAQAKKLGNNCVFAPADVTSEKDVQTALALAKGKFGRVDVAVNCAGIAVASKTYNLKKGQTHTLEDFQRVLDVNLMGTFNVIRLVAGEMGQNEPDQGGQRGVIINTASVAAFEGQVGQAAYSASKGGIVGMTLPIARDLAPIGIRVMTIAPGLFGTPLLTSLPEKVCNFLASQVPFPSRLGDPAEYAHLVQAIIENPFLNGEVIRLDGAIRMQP
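E. coli-expressed His-tagged HADH2 tested at 20 nM in alkaline Tris buffer (pH 9.0); oxidation of 90 uM beta-hydroxybutyryl-CoA with 1 mM NAD+ tracked fluorimetrically for 4 min.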
CRE Fsk mod – alters forskolin-stimulated CRE reporter signaling in CHO cells; AID 662; 71,000 compounds, 2.5% hits; Potency, µM (top dose mostly 38.2 µM), inactives show at the highest dose activity change, negative = inhibition, hits mostly activators; CHO CRE-bla reporter (cAMP response element driving beta-lactamase), forskolin EC10, beta-lactamase ratio; active = well fitted activation curve with a large enough effect in the signal ratio, with a control signal flat, not every such curve was filed as active; inconclusive = small, poorly fitted or top-dose-only effect, or effect the other way, or a change in a side signal; the % refers to the signal ratio; also: potency is read from the fitted curve at half-maximal effect; % of control where 0% means no effect
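CRE-bla CHO reporter cells treated with compound titration plus EC10 NKH 477 (water-soluble forskolin), incubated 3 h at 37 °C; CCF4 loading 2 h at room temperature, 460/530 nm emission ratio read, AC50 values derived for positive or negative modulators.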
An asterisk follows results filed as active; i = inactive; ? = inconclusive; . = no result shown; [ ] = another dose, or the depositor's remark. Unless noted, calls follow the shape of the dose curve; as a rule, active = well fitted curve in the direction sought with a large enough effect; inconclusive = small, poorly fitted or top-dose-only effect, or another doubt; inactive = no such curve, though single readings can be large; an effect the other way counts as inactive or inconclusive.

SMILES | AID923 | 4-MU autofl | A350 autofl | HSD17B inh | HADH2 inhib | CRE Fsk mod
CC12CC3OS(=O)OC3CC3C4C(C(OCc5ccccc5)C31)C42 (configuration not stated) | -3%[11.5 µM] | . | . | 1%[11.4 µM] | 6%[11.4 µM] | .
O=C(O)c1cccnc1SCC(=O)N1CCCCCC1 | -1% | i | ? | 5% | 0% | -4%
COc1ccccc1CC(=O)Nc1ccc(-c2nnc(-c3ccco3)o2)cc1 | 3% | . | . | 32µM* | ? | 11%
CCCC1(C(=O)OC)C=C2C(=C(c3ccccc3)C(=O)C2C)CN1 (configuration not stated) | 8% | . | . | ? | -18% | -16%
CC(C(=O)NCC1CCCO1)N(C(=O)c1snc(C(N)=O)c1N)c1cccc(F)c1 (configuration not stated) | 12% | 5e-07M* | 3.6e-07M* | 32µM* | ? | 5%
N=C(N)SCCc1ccc(OCc2ccc([N+](=O)[O-])cc2)cc1 | -3% | . | . | -19% | 3% | ?
CCCCC(=O)Nc1cccc(-c2nc3ncccc3o2)c1 | 2% | i | ? | 32µM* | ? | 19%
C[C@]1(c2ccccc2)OC(C(=O)O)=CC1=O | 1% | . | . | -2% | 5% | -3%
CCCCNc1nc(C)nc2c1nc(-c1ccccc1)n2CCN1CCCCC1 | -1% | . | . | 32µM* | ? | ?
COc1ccc(CCNC(=O)Cn2c(=O)cnc3ccccc32)cc1 | -1% | 2.1e-08M* | 2.3e-08M* | -15% | 1% | 2%
COc1cc2cc(CN(CCCO)S(=O)(=O)c3ccccc3)c(=O)[nH]c2cc1OC | 2% | 4.4e-07M* | 3.5e-07M* | 32µM* | 57% | 6%
CCOc1ccccc1Oc1c(C)oc2c(CN3CCN(CCO)CC3)c(O)ccc2c1=O | 5% | 1.4e-06M* | 2e-06M* | 32µM* | 173% | 3%
C/C(=N\O)c1ccc2c3c([nH]c2c1)CCCC3 | 1% | . | . | 25µM* | 32µM* | -7%
COCCNC(=O)c1ccc(-n2c(=O)c(=O)[nH]c3ccccc32)cc1 | -1% | . | . | 1% | -7% | .
CC(=O)NC(CCS(C)(=O)=O)C(=O)Nc1ccc2c(c1)OCO2 (configuration not stated) | 0% | . | . | 1% | ? | -2%
O=C1CC(c2ccc(F)cc2)CC(O)=C1C=NCCN1CCN(C(=O)Nc2ccccc2)CC1 (configuration not stated) | -2% | i | i | 9% | -5% | ?
C[C@H](C[C@H](N)C(=O)O)C(=O)O | -1% | . | . | -2% | -2% | -4%
CN1c2ccccc2N(C)C1c1c(O)ccc2ccccc12 | . | 1e-08M* | 1.4e-08M* | . | . | .
N#Cc1cccc(-c2cncnc2NCc2ccccc2)c1 | 1% | i | i | 4% | 3% | 5%
O=C(NCCN1CCOCC1)c1ccc(=O)oc1 | . | 6.5e-08M* | 7.2e-08M* | . | . | .
Cc1cc(Cl)nc2ccc(Cc3ccc4nc(Cl)cc(C)c4c3)cc12 | -3%[11.5 µM] | 1.5e-08M* | 1.6e-08M* | -4%[11.4 µM] | 16%[11.4 µM] | ?
CC(C)C1=C[C@@]23CC[C@@H]4[C@](C)(CCC[C@@]4(C)C(=O)O)[C@@H]2C[C@@H]1[C@@H](C(=O)O)[C@@H]3C(=O)O | 0%[11.5 µM] | i | i | 7%[11.4 µM] | -6%[11.4 µM] | 5%[7.6 µM]
CCC/C=C(\CCC)C(NC(=O)c1ccc(C(F)(F)F)cc1)c1ccccc1 (configuration not stated) | -1% | . | . | -4% | 14% | ?
Cn1c(SCc2nc3ccccc3[nH]2)nnc1-c1cccnc1 | 6% | 3.9e-08M* | 1.6e-08M* | -6% | -14% | ?
Nc1nc2ccc([N+](=O)[O-])cc2s1 | -2% | . | . | -26% | -13% | ?
